Measured values as given in the supplement of paper PMC10412459.

Test system: K562 SF3B1 K700E vs K562 SF3B1 WT
Experiment: surviving fraction ratio K562 SF3B1 K700E / K562 SF3B1 WT (each relative to DMSO); higher = less selective killing of SF3B1 K700E cells
Conditions: 5 days
Summary of the method: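 In 384-well plates holding 250 cells per well, isogenic K562 cells bearing an engineered mutant allele and matched wild-type cells received compounds from an in-house 80-compound library 24 h after seeding. Doses were 0.5, 1, 5, 10, 50, 100, 500 and 1,000 nM, with 5 d of continuous culture. Surviving fractions were taken from CellTiter-Glo readings and normalised to DMSO. The value reported is the mutant-over-wild-type ratio of these fractions.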

SMILES	surviving fraction ratio K562 SF3B1 K700E / K562 SF3B1 WT (0.5nM)	surviving fraction ratio K562 SF3B1 K700E / K562 SF3B1 WT (1nM)	surviving fraction ratio K562 SF3B1 K700E / K562 SF3B1 WT (5nM)	surviving fraction ratio K562 SF3B1 K700E / K562 SF3B1 WT (10nM)	surviving fraction ratio K562 SF3B1 K700E / K562 SF3B1 WT (50nM)	surviving fraction ratio K562 SF3B1 K700E / K562 SF3B1 WT (100nM)	surviving fraction ratio K562 SF3B1 K700E / K562 SF3B1 WT (500nM)	surviving fraction ratio K562 SF3B1 K700E / K562 SF3B1 WT (1000nM)	surviving fraction ratio K562 SF3B1 K700E / K562 SF3B1 WT (0.1nM)	surviving fraction ratio K562 SF3B1 K700E / K562 SF3B1 WT (0.2nM)	surviving fraction ratio K562 SF3B1 K700E / K562 SF3B1 WT (2nM)	surviving fraction ratio K562 SF3B1 K700E / K562 SF3B1 WT (20nM)	surviving fraction ratio K562 SF3B1 K700E / K562 SF3B1 WT (200nM)
O=C(O)CC[C@H]1CC[C@@](c2cc(F)ccc2F)(S(=O)(=O)c2ccc(Cl)cc2)CC1	0.908	1.04	0.989	0.805	0.852	0.975	0.932	1.04					
NC1(c2ccc(-c3nc4ccn5c(=O)[nH]nc5c4cc3-c3ccccc3)cc2)CCC1	0.882	0.849	0.841	0.686	0.61	0.706	0.654	0.626					
CN(C)C/C=C/C(=O)Nc1cc2c(Nc3ccc(F)c(Cl)c3)ncnc2cc1O[C@H]1CCOC1	0.936	1.06	0.796	0.769	0.795	0.679	0.666	0.915					
COc1cc2c(cc1O)CC[C@@H]1[C@@H]2CC[C@]2(C)[C@@H](O)CC[C@@H]12 [2-methoxyestradiol]	0.765	0.733	0.666	0.851	0.706	0.595	0.626	1.48					
COc1cc2c(Oc3ccc(NC(=O)C4(C(=O)Nc5ccc(F)cc5)CC4)cc3F)ccnc2cc1OCCCN1CCOCC1 [Foretinib]	0.742	0.75	0.797	0.729	0.775	0.561	1.02	0.913					
C[C@@H](Oc1cc(-c2cnn(C3CCNCC3)c2)cnc1N)c1c(Cl)ccc(F)c1Cl	0.965	1.06	0.847	0.861	0.652	0.542	1.17	1.06					
Nc1ncn([C@H]2C[C@H](O)[C@@H](CO)O2)c(=O)n1 [decitabine]	0.733	0.724	0.773	0.665	0.964	0.894	1.13	1.36					
COc1cc2ncnc(Nc3ccc(F)c(Cl)c3)c2cc1NC(=O)/C=C/CN1CCCCC1	0.911	0.948	0.89	0.805	0.886	0.945	0.756	0.642					
Cn1nnc2c(C(N)=O)ncn2c1=O [temozolomide]	0.816	0.823	0.844	0.765	0.88	0.843	0.714	0.794					
CNC(=O)c1cc(Oc2ccc(NC(=O)Nc3ccc(Cl)c(C(F)(F)F)c3)cc2)ccn1 [sorafenib]	0.8	0.973	0.87	0.956	0.915	1	0.887	0.973					
Cc1cn(-c2cc(NC(=O)c3ccc(C)c(Nc4nccc(-c5cccnc5)n4)c3)cc(C(F)(F)F)c2)cn1 [nilotinib]	0.834	0.742	0.537	0.816	1.47	1.48	1.53	1.51					
C=CCNC1=C2C[C@@H](C)C[C@H](OC)[C@H](O)[C@@H](C)/C=C(\C)[C@H](OC(N)=O)[C@@H](OC)/C=C\C=C(/C)C(=O)NC(=CC1=O)C2=O	1.01	0.993	0.811	0.776	0.41	1.81	1.31	1.24					
CS(=O)(=O)c1ccc(C(=O)Nc2ccc(Cl)c(-c3ccccn3)c2)c(Cl)c1	1.07	0.954	0.96	0.872	1	0.969	1.01	1.07					
C#Cc1cccc(Nc2ncnc3cc(OCCOC)c(OCCOC)cc23)c1 [erlotinib]	0.882	0.743	0.852	0.843	0.692	0.788	0.811	0.712					
CN1CCN(c2nc(C3=C(c4c[nH]c5ccccc45)C(=O)NC3=O)c3ccccc3n2)CC1 [Sotrastaurin/AEB071]	0.816	0.804	0.847	0.854	0.889	0.979	0.955	0.896					
CC/C(=C(\c1ccc(O)cc1)c1ccc(OCCN(C)C)cc1)c1ccccc1 [4-OH-tamoxifen]	0.874	0.875	0.857	0.778	1	0.923	0.884	0.993					
C[C@]12O[C@H](C[C@]1(O)CO)n1c3ccccc3c3c4c(c5c6ccccc6n2c5c31)CNC4=O [lestaurtinib]		0.8		0.877		0.823			0.691	0.885	0.895	0.855	0.907
Cc1ccc(NC(=O)c2ccc(CN3CCN(C)CC3)cc2)cc1Nc1nccc(-c2cccnc2)n1 [imatinibmesylate]	0.696	0.74	0.733	0.692	0.55	0.617	1.5	1.1					
CCN(CC)CCNC(=O)c1c(C)[nH]c(/C=C2\C(=O)Nc3ccc(F)cc32)c1C [sunitinib]	1.09	1.08	0.928	1.33	0.86	1.2	0.73	0.857					
Oc1nc(-c2ccc(C(F)(F)F)cc2)nc2c1CSCC2	1.15	0.906	0.867	0.822	1.35	1.11	1.15	0.958					
COCC[n+]1c2c(n(Cc3cnccn3)c1C)C(=O)c1ccccc1C2=O	0.819	0.805	1.33	1.8	1.14	0.899	0.84	0.809					
CC[C@@H](C(=O)[C@@H](C)[C@@H](O)[C@H](C)[C@@H]1O[C@@H]([C@@H](CC)C(=O)O)CC[C@@H]1C)[C@H]1O[C@]2(C=C[C@@H](O)[C@]3(CC[C@@](C)([C@H]4CC[C@](O)(CC)[C@H](C)O4)O3)O2)[C@H](C)C[C@@H]1C [salinomycin]	0.921	0.999	0.871	1.27	0.88	0.831	0.898	1.16					
COc1cc2nccc(Oc3ccc(NC(=O)NC4CC4)c(Cl)c3)c2cc1C(N)=O [Lenvatinib]	0.728	0.787	0.763	0.755	0.815	0.834	0.71	0.674					
Cc1nc(Nc2ncc(C(=O)Nc3c(C)cccc3Cl)s2)cc(N2CCN(CCO)CC2)n1 [dasatinib]	1.18	2.2	1.86	1.39	1.23	1.42	1.72	1.65					
CCN(CC)CCCCNc1ncc2cc(-c3cc(OC)cc(OC)c3)c(NC(=O)NC(C)(C)C)nc2n1	1.15	1.03	0.942	0.926	0.901	1.09	0.957	0.89					
